Assay outcomes deposited in PubChem by National Center for Advancing Translational Sciences (NCATS).
HCV inhibitor: inhibitors of hepatitis C virus infection. 340,000 compounds, 3.4% hits. Huh7.5.1 HCVcc-Cre infection, luciferase reporter, 44 h. Potency, µM (titrated, usually from 41.8 µM), for inactives: at the highest dose activity change, negative = inhibition, usual class: inhibitors; also: % is scaled to controls: 0 for no effect and ±100 for the full control effect
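Whole-lifecycle infectious HCVcc-Cre system; cells 1,000/well, compound then virus (~0.5 moi) added 4 h after plating, 44 h culture. Luciferase read 15 sec following 15 min substrate incubation, room temp.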
Pf growth 96h: inhibits malaria parasite growth, 96 h; P. falciparum luciferase reporter growth, 96 h; Potency, µM (top dose mostly 28.7 µM), for the others: at the top dose activity change, negative = inhibition, actives largely listed as inhibitors; 320,000 compounds, 6.9% hits; AID 504834; also: % is scaled to controls: 0 for no effect and ±100 for the full control effect
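Plates of compound plus infected erythrocytes (2% hematocrit, 0.05% parasitemia final) incubate 96 hours, 37 C, 5% CO2. Detection reagent added; reduced luminescence from the parasites' luciferase reporter flags inhibition.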
Pf growth 48h: P. falciparum growth inhibition at 48 hours (one generation). P. falciparum luciferase growth in erythrocytes, 48 h. Potency, µM (series often up to 28.7 µM), without a hit: at the highest dose activity change, negative = inhibition, most hits filed as inhibitors. 310,000 compounds, 5.9% hits; also: % is scaled to controls: 0 for no effect and ±100 for the full control effect
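Compounds are pin-transferred into medium, infected erythrocytes (2% hematocrit, 0.1% parasitemia final) are added, and plates sit one parasite generation at 37 C in 5% CO2. Detection reagent is then added and luminescence measured.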
SARS PLP yeast: inhibitors of SARS-CoV papain-like protease in yeast. S. cerevisiae expressing SARS-CoV PLpro, growth rescue. 330,000 compounds, 0.19% hits. Potency, µM (top dose mostly 32.9 µM), for inactives: at the highest dose activity, positive = growth rescue, usual class: activators; calls by dose curve; also: 0% is about no effect; nearly all actives have a fitted effect of over 55% in size
NS1 function inh: influenza NS1 inhibition. 270,000 compounds, 0.4% hits. Potency, µM (top dose mostly 46.1 µM), for inactives: at the highest dose activity, positive = more growth; calls by dose curve; also: actives are rising curves; nearly all actives have a fitted effect of over 50% in size
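Read-out: OD600 growth recovery of NS1-expressing budding yeast. Cells grown overnight at 30C in -URA glucose medium, washed, resuspended and diluted 1:100 in 2% galactose assay medium, pH 6.0. Same strain lacking NS1 served as positive control.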
AMA1 RON2 block: inhibitors of Plasmodium falciparum AMA1-RON2 interaction; AlphaScreen AMA1-biotinylated RON2 peptide binding; 360,000 compounds, 0.2% hits; Potency, µM (titrated, usually from 58.2 µM), for the others: at the highest dose activity change, negative = inhibition, hits mostly inhibitors;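 also: 0% = vehicle wells and -100% = peptide control; nearly all actives have a fitted effect of over 45% in size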
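AMA1 (3D7) with his tag at 25 nM final met compounds first, then biotinylated RON2 peptide at 25 nM; detection used donor plus acceptor beads, 10 µg/mL apiece, read by AlphaScreen after 30 min at room temperature.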
Starred values were filed as active, the others as inactive; ? = inconclusive; . = no result given; [ ] = another dose, or the depositor's remark. Sampled rows, rich in hits. Any-hit rate of the full collection: about 12%. Unless noted, calls follow the shape of the dose curve; as a rule, active = well fitted curve in the direction sought with a large enough effect; inconclusive = small, poorly fitted or top-dose-only effect, or another doubt; inactive = no such curve, though single readings can be large; an effect the other way counts as inactive or inconclusive. Potency is read from the fitted curve at half-maximal effect.

SMILES | HCV inhibitor | Pf growth 96h | Pf growth 48h | SARS PLP yeast | NS1 function inh | AMA1 RON2 block
Cc1ccc(NC(=S)Nc2cc(-c3ccccc3)[nH]n2)cc1Cl | 27.2% | 28.4% | ? | -4.9% | . | 36.8%
COc1ccccc1NC(=O)C1CCN(C(=O)NCc2ccccc2)CC1 | -3.5% | 8.9% | 8.0% | 0.3% | 13.0% | 0.0%
Cc1ccc(S(=O)(=O)c2cc3ccccc3nc2N)cc1 | -15.1% | 9.28µM* | ? | 5.1% | . | 5.2%
Cc1nc(NC(=O)C23CC4CC(CC(C4)C2)C3)sc1Cc1ccc2c(c1)OCO2 | ? | 1.65µM* | ? | -20.0% | -5.6% | ?
COc1ccccc1Oc1c(C)oc2c(CN3CCN(C)CC3)c(O)ccc2c1=O | . | 19.0% | 13.0% | -0.1% | ? | .
CCCOC(=O)c1ccc2c(c1)C(=O)N(c1ccccc1)C2=O | -3.2% | 11.7µM* | . | 2.4% | -4.2% | -2.5%
Cc1cc2n(n1)C(c1ccsc1)Nc1ccccc1-2 (configuration not stated) | ? | . | 13.8% | -13.3% | -121.0% | 14.7%
CC(=O)O[C@]1(C(C)=O)CC[C@H]2[C@@H]3C=C(C)C4=CC(=O)CC[C@@H]4[C@H]3CC[C@@]21C | 11.2% | ? | 13.1µM* | . | . | 5.4%
CCOc1ccc(S(=O)(=O)N2CCCCC2)cc1NC(=O)CN1C(=O)NC(C)(c2ccc(C)cc2)C1=O (configuration not stated) | 10µM* | 7.38µM* | 13.1µM* | -1.3% | . | 60.2%
COc1ccc(CC(C)N2CCN(c3cccc(C(F)(F)F)c3)CC2)cc1OC (configuration not stated) | 11.2µM* | ? | . | 3.6% | -1.2% | -15.7%
c1ccc(CC2CCN(C(c3cccs3)c3nnnn3C3CCCC3)CC2)cc1 (configuration not stated) | ? | . | 1.85µM* | -5.5% | -30.9% | -4.2%
CC(C)CNC(=O)Cn1c(=O)c2c(ncn2CC(C)C)n(Cc2ccccc2)c1=O | 11.2µM* | ? | ? | 1.3% | 1.5% | -1.7%
Nc1nc(N)c2cc([N+](=O)[O-])ccc2n1 | ? | . | . | . | . | 23.3%
OC(CN1CCCCC1)Cn1c2ccccc2c2ccccc21 (configuration not stated) | -23.9% | -25.1% | ? | 0.8% | 1.8% | -1.3%
COc1ccc(-c2nsc(SCC(=O)NCC3CCCO3)n2)cc1 (configuration not stated) | -24.5% | ? | 126.5% | 0.1% | . | 7.2%
CC(=O)Nc1nnc(-c2c(-c3c(Cl)cccc3Cl)noc2C)o1 | -9.4% | 26.1% | 17.8% | 0.5% | -2.9% | 18.2%
CSc1ncccc1C(=O)Nc1ccccc1N1CCOCC1 | -6.9% | . | . | -7.7% | . | 5.1%[11.6 µM]
COc1ccc(-c2csc(NC(C)c3nc4cc(C(F)(F)F)ccc4n3CCOCCO)n2)cc1 (configuration not stated) | 8.91µM* | . | . | . | . | 29.5%
O=C(NC12CC3CC(CC(C3)C1)C2)N(Cc1ccccc1)Cc1ccncc1 | 0.0% | -24.8% | ? | -0.5% | -8.0% | 0.0%
O=c1c2c3c(sc2n2cnnc2n1Cc1ccccc1)CN(Cc1ccccc1)CC3 | 7.94µM* | ? | 10.4µM* | -8.8% | ? | ?
C[C@]12CC[C@H](O)CC1=CCC1C2CC[C@@]2(C)C1CC[C@@H]2NC(=O)[C@@H](N)Cc1cnc[nH]1 (some centres not stated) | 8.7% | . | . | . | . | 37.8%
